In PubChem BioAssay (EPA / NIEHS) one finds outcome and AC50 data, which are given here for 4 compounds.

The AC50 is the concentration giving half of the maximal activity seen.

Active and inactive are the calls of the source. How the source made its calls: active means hit-call score of the fitted dose curve at least 0.9, where 1 is the maximum; inactive means score below 0.9.

Read-out in test [1]: Monokine induced gamma interferon (MIG), CXCL9 (gene 4283)
Put plainly: BSK_hDFCGF_MIG: BioMAP Diversity Plus: hDFCGF Assay for Monokine induced gamma interferon (MIG) Biomarker Activity (AID 2283063). The following applies: primary human foreskin fibroblasts; actives raise or lower the signal. An outline of the steps: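 Human primary foreskin fibroblasts in the hDFCGF system, exposed to test chemical for 24 h; MIG measured by ELISA. Bidirectional curve fitting against DMSO negative control as activity baseline.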

Read-out in test [2]: Vascular cell adhesion molecule 1 (VCAM1), VCAM1 (gene 7412)
Put plainly: BSK_hDFCGF_VCAM1: BioMAP Diversity Plus: hDFCGF Assay for Vascular cell adhesion molecule 1 (VCAM1) Biomarker Activity (AID 2283065).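 On AC50: VCAM-1 protein level quantified by ELISA after 24 h chemical exposure.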 The conditions noted are these: primary human foreskin fibroblasts; actives raise or lower the signal. The method in brief: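 ELISA readout of VCAM-1 on human dermal fibroblast primary cultures, 24 h after chemical exposure. Gain or loss of signal fitted in both directions against DMSO baseline.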

Read-out in test [3]: Plasminogen activator inhibitor-1 (PAI1), SERPINE1 (gene 5054)
Briefly: BSK_hDFCGF_PAI1: BioMAP Diversity Plus: hDFCGF Assay for Plasminogen activator inhibitor-1 (PAI1) Biomarker Activity (AID 2283066). The conditions noted are these: primary human foreskin fibroblasts; actives raise or lower the signal. An outline of the steps:
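Fibroblasts from human foreskin were treated with test chemical. After 24 h, PAI-1 was measured by ELISA. Activity was fitted in both directions relative to DMSO.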

Read-out in test [4]: Intercellular Adhesion Molecule 1 (ICAM1), ICAM1 (gene 3383)
Briefly: BSK_KF3CT_ICAM1: BioMAP Diversity Plus: KF3CT Assay for Intercellular Adhesion Molecule 1 (ICAM1) Biomarker Activity (AID 2283067). The following applies: primary human keratinocytes with fibroblasts; actives raise or lower the signal. The method in brief:
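Cell-surface ICAM-1 was measured by ELISA 24 h after dosing primary human skin keratinocytes co-cultured with fibroblasts. Parallel SRB staining tracked overt cytotoxicity. Gain or loss of signal was fitted relative to DMSO.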

Read-out in test [5]: Interferon-gamma inducible Protein 10 (IP10), CXCL10 (gene 3627)
Briefly: BSK_KF3CT_IP10: BioMAP Diversity Plus: KF3CT Assay for Interferon-gamma inducible Protein 10 (IP10) Biomarker Activity (AID 2283068). The conditions noted are these: primary human keratinocytes with fibroblasts; actives raise or lower the signal. The method in brief: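 Signal is secreted/surface IP-10 by ELISA in a human primary skin co-culture of keratinocytes and foreskin fibroblasts, taken 24 h post-dosing; DMSO served as negative control.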

The nature of test [6]: BSK_KF3CT_SRB: Viability Assessment in the BioMAP Diversity Plus: KF3CT Assay (AID 2283069).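 Further: read 24 h after compound addition.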 The conditions noted are these: primary human keratinocytes with fibroblasts. An outline of the steps:
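Overt cytotoxicity is assessed as total protein by sulforhodamine B staining in parallel human skin co-cultures at 24 h after dosing. DMSO serves as negative control and baseline.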

Read-out in test [7]: Interleukin-1 alpha (IL1a), IL1A (gene 3552)
Put plainly: BSK_KF3CT_IL1a: BioMAP Diversity Plus: KF3CT Assay for Interleukin-1 alpha (IL1a) Biomarker Activity (AID 2283070). The conditions noted are these: primary human keratinocytes with fibroblasts; actives raise or lower the signal. The method in brief: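 Readout is IL-1a level by ELISA, compared bidirectionally with DMSO as baseline. Cells: human keratinocytes co-cultured with foreskin fibroblasts, harvested 24 h post-dose.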

Read-out in test [8]: TIMP metallopeptidase inhibitor 2 (TIMP2), TIMP2 (gene 7077)
Briefly: BSK_KF3CT_TIMP2: BioMAP Diversity Plus: KF3CT Assay for TIMP metallopeptidase inhibitor 2 (TIMP2) Biomarker Activity (AID 2283071). The following applies: primary human keratinocytes with fibroblasts; actives raise or lower the signal. An outline of the steps: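 Chemicals were dosed onto human skin primary co-cultures of keratinocytes and foreskin fibroblasts, and TIMP-2 was measured by ELISA after 24 hours. Activity in either direction was fitted relative to DMSO.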

Read-out in test [9]: Transforming growth factor beta 1 (TGFb1), TGFB1 (gene 7040)
Put plainly: BSK_KF3CT_TGFb1: BioMAP Diversity Plus: KF3CT Assay for Transforming growth factor beta 1 (TGFb1) Biomarker Activity (AID 2283072). The conditions noted are these: primary human keratinocytes with fibroblasts; actives raise or lower the signal. The method in brief: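 KF3CT co-culture (keratinocytes + fibroblasts), 24 h exposure → TGF-b1 ELISA → bidirectional fit, DMSO = baseline. Parallel SRB total-protein staining (0.1% SRB, 10% TCA fixation, 560 nm) for cytotoxicity.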

Read-out in test [10]: C-C motif chemokine 2 (Homo sapiens) (UniProt P13500)
Put plainly: BSK_KF3CT_MCP1: BioMAP Diversity Plus: KF3CT Assay for Monocyte Chemoattractant Protein 1 (MCP1/CCL2) Biomarker Activity (AID 2283073). The following applies: primary human keratinocytes with fibroblasts; actives raise or lower the signal. The method in brief:
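ELISA read-out of MCP-1, 24 h post-dose, in primary human skin keratinocytes co-cultured with fibroblasts. Parallel SRB staining monitors cytotoxicity; changes fitted both directions relative to DMSO.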

Read-out in test [11]: Matrix Metallopeptidase 9 (MMP9), MMP9 (gene 4318)
Put plainly: BSK_KF3CT_MMP9: BioMAP Diversity Plus: KF3CT Assay for Matrix Metallopeptidase 9 (MMP9) Biomarker Activity (AID 2283074). The conditions noted are these: primary human keratinocytes with fibroblasts; actives raise or lower the signal. The method in brief: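 Values come from bidirectional fitting relative to DMSO of MMP-9 levels, which were measured by ELISA. Measurements were taken 24 h after chemical dosing of a keratinocyte and foreskin fibroblast co-culture.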

Read-out in test [12]: urokinase plasminogen activator (uPA), PLAU (gene 5328)
Put plainly: BSK_KF3CT_uPA: BioMAP Diversity Plus: KF3CT Assay for urokinase plasminogen activator (uPA) Biomarker Activity (AID 2283075). The following applies: primary human keratinocytes with fibroblasts; actives raise or lower the signal. An outline of the steps: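 Values derive from bidirectional fitting against DMSO controls. Keratinocyte/foreskin fibroblast co-cultures received chemical; 24 h later uPA was detected by ELISA, with SRB total-protein staining in parallel wells for overt cytotoxicity.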

Read-out in another test: CD40, CD40 (gene 958)
Put plainly: BSK_LPS_CD40: BioMAP Diversity Plus: LPS Assay for CD40 Biomarker Activity (AID 2283076). The conditions noted are these: primary human HUVEC with PBMC; actives raise or lower the signal. An outline of the steps: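 In the LPS system of human endothelial cells with peripheral blood mononuclear cells, CD40 levels were read by ELISA 24 h post-treatment. Signal changes in either direction were fitted against the DMSO baseline, with parallel SRB protein staining.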

Read-out in test [13]: E-selectin (Homo sapiens) (UniProt P16581)
Put plainly: BSK_LPS_Eselectin: BioMAP Diversity Plus: LPS Assay for Eselectin Biomarker Activity (AID 2283077). The following applies: primary human HUVEC with PBMC; actives raise or lower the signal. An outline of the steps: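 E-selectin ELISA on LPS-stimulated endothelial cell/PBMC co-cultures, read 24 h post-treatment; gains and losses fitted against DMSO. Parallel SRB staining (0.1% SRB after 10% TCA fixation, 560 nm) flags overt cytotoxicity.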

Read-out in test [14]: Interleukin-8 (IL8), CXCL8 (gene 3576)
Briefly: BSK_LPS_IL8: BioMAP Diversity Plus: LPS Assay for Interleukin-8 (IL8) Biomarker Activity (AID 2283078). The following applies: primary human HUVEC with PBMC; actives raise or lower the signal. The method in brief:
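ELISA read-out of IL-8 after 24 h chemical treatment of LPS-activated endothelial/PBMC human primary co-cultures. Changes either up or down relative to DMSO; overt cytotoxicity checked by sulforhodamine B staining in parallel wells.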

The nature of test [15]: BSK_LPS_SRB: Viability Assessment in the BioMAP Diversity Plus: LPS Assay (AID 2283079).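 Further: total protein by sulforhodamine B absorbance as a cytotoxicity measure; measured one day after compound addition.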 The conditions noted are these: primary human HUVEC with PBMC. An outline of the steps: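 SRB viability endpoint: cells fixed with 10% TCA, stained with 0.1% SRB, read at 560 nm, 24 h post-dose. HUVEC/PBMC co-culture; signal change in either direction scored relative to DMSO.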
Read-out in test [16]: Interleukin-1 alpha (IL1a), IL1A (gene 3552)
Briefly: BSK_LPS_IL1a: BioMAP Diversity Plus: LPS Assay for Interleukin-1 alpha (IL1a) Biomarker Activity (AID 2283080). The conditions noted are these: primary human HUVEC with PBMC; actives raise or lower the signal. The method in brief:
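Readout is IL-1a level by ELISA, 24 h post-dose, fitted as gain or loss relative to DMSO. System: LPS-activated human primary co-culture of vascular endothelium and peripheral blood mononuclear cells, with parallel SRB total-protein cytotoxicity.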

Read-out in test [17]: Monocyte Chemoattractant Protein-1 (MCP1), CCL2 (gene 6347)
Briefly: BSK_LPS_MCP1: BioMAP Diversity Plus: LPS Assay for Monocyte Chemoattractant Protein-1 (MCP1) Biomarker Activity (AID 2283081).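 On AC50: secreted MCP-1 protein quantified by ELISA in culture supernatant.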 The following applies: primary human HUVEC with PBMC; actives raise or lower the signal. The method in brief: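 Secreted MCP-1 read by ELISA at 24 h post-dosing in an LPS-activated co-culture of endothelial cells with peripheral blood mononuclear cells. Fits run in both directions, DMSO as baseline; parallel SRB staining tracks overt cytotoxicity.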

Test [18] is described as follows: BSK_LPS_PGE2: BioMAP Diversity Plus: LPS Assay for Prostaglandin E2 (PGE2) Biomarker Activity (AID 2283082).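 On AC50: secreted prostaglandin E2 measured by ELISA in LPS-stimulated co-culture.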 The following applies: primary human HUVEC with PBMC; actives raise or lower the signal. The method in brief:
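Compounds were added to the LPS co-culture of endothelium and PBMC, and PGE2 was measured by ELISA after 24 h. Responses in either direction were fitted with DMSO as baseline.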

E-selectin (Homo sapiens), sequence (P16581 whole entry, looked up): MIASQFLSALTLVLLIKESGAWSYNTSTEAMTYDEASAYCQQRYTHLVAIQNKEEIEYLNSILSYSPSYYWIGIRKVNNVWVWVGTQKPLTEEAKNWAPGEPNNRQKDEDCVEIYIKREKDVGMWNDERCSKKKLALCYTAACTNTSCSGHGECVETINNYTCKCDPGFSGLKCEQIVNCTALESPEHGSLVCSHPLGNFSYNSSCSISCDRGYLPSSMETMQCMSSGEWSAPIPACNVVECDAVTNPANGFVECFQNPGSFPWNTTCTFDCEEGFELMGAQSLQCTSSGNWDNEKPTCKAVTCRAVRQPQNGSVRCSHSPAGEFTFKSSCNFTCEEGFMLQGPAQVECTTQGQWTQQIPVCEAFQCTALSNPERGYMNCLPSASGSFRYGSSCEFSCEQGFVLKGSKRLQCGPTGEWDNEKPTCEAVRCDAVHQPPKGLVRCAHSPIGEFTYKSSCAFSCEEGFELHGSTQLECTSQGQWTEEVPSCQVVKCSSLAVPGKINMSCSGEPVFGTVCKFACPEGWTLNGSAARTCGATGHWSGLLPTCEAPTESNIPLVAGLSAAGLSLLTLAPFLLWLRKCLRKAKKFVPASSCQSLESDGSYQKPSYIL

As for `Cc1cc(Cl)ccc1OC(C)C(=O)O` (stereo not given), the outcome in test [1], in test [2], in [3], in test [4], in test [5] and in test [6] was inactive. Besides, the result in test [7], in [8], in test [9], in test [10], in [11] and in test [12] was inactive. Also, the outcome with CD40, CD40 (gene 958) is “inactive”; in test [13], “inactive”; in [14] it was “inactive”; in test [15], “inactive”; in test [16], “inactive”; in test [17] it was “inactive”. In [18], the outcome was inactive.

Turning to `CCOP(=S)(OCC)SCS(=O)(=O)C(C)(C)C`, the result in test [1], in test [2], in [3], in test [4], in [5] and in test [6] was inactive. Besides, the outcome in test [7] was “inactive”; in test [8], “inactive”; in test [9] it was “inactive”; in [11], “inactive”; in test [12], “inactive”; in the test with CD40, CD40 (gene 958), “inactive”. Further, the outcome in test [13], in [14], in [15], in test [16], in test [17] and in test [18] was inactive.

On to `CCOC(=O)CC(=O)CCl`, for which the concentration at half-maximal activity (AC50) was 20 µM (active) in [1]; 20 µM (active) in test [2]; 6.58 µM (active) in test [7]; 20 µM (active) with CD40, CD40 (gene 958); 31.9 µM (active) in [14]; 31.1 µM (active) in [16]. Besides, the values for the AC50 in [17] and in test [18] were 26.1 µM (active) and 29 µM (active), respectively. Further, the result in test [3], in test [4], in test [5], in test [6], in test [8] and in [9] was inactive. Moreover, the outcome in [10], in test [11], in test [12], in test [13] and in test [15] was inactive.

`Oc1c(Cl)cc(Cl)cc1Cl`: the outcome in test [1], in test [2], in test [3], in test [4], in test [5] and in test [6] was inactive. In addition, the result in test [7], in test [8], in test [9], in test [10], in test [11] and in [12] was inactive. For the same compound, the outcome with CD40, CD40 (gene 958) was “inactive”; in test [13] it was “inactive”; in [14], “inactive”; in test [15] it was “inactive”; in [16], “inactive”; in test [17], “inactive”. For the same compound, the result in [18] was inactive.
